# Measured values taken from PubChem BioAssay (EPA / NIEHS).
# Activity calls are given as the source filed them. Rule for the calls: active = hit-call score of the fitted dose curve at least 0.9, where 1 is the maximum; inactive = score below 0.9.
# Read-out: Cytochrome P450 3A4 (Homo sapiens) (UniProt P08684)
# Test: LTEA_HepaRG_CYP3A4: Life Technologies and Expression Analysis (LTEA) Assay for CYP3A4 using HepaRG (AID 2283487)
# Conditions: mRNA level, 48 h; actives raise or lower the signal
# Method: LTEA_HepaRG is a cell based, multiplexed-readout assay that uses HepaRG, a human liver cell line, with measurements taken at 48 hours after chemical dosing on a 96-well plate.LTEA_HepaRG_CYP3A4 is one of 102 assay component(s) measured in the LTEA HepaRG cell culture assay. It is a marker of NR mediated metabolism.Data from the assay component LTEA_HepaRG_CYP3A4 was analyzed into 1 endpoint. This assay endpoint, LTEA_HepaRG_CYP3A4, was analyzed with bidirectional fitting relative to DMSO as the negative control and baseline of activity. Using a type of inducible reporter, measures of mRNA induction for gain or loss-of-signal activity can be used to understand regulation of transcription factor activity. To generalize the intended target to other relatable targets, this assay endpoint is annotated to the cyp intended target family, where the subfamily is xenobiotic metabolism.
# A total of 1060 chemcials from the ToxCast library were tested in eight-point concentration-response experiments. Cell culture and cytotoxicity assays were conducted at Thermo Fisher Scientific's Custom Services facility (Madison, WI). A single lot of human HepaRG cells (Thermo Fisher Scientific, Frederick, MD) was used for the cell culture experiments. 96-well format collagen type I coated plates of human HepaRG cells were prepared using established methods. Briefly, cryopreserved HepaRG cells were thawed, plated at a density of approximately 100,000 cells/well in HepaRG Thaw, Plate, and General Purpose media (HPRG770, Thermo Fisher Scientific), and incubated for 48 hours. 0.5% DMSO was selected as vehicle control to balance the requisite need of DMSO in HepaRG cultures to maintain differentiation (for example, baseline metabolism, proportions of hepatocytes vs. cholangiocytes), while enabling further hepatic receptor pathway activation (for example, PXR and CAR) in response to chemical exposure. 48 hours after plating, the culture medium was replaced with HepaRG Serum-Free Incudtion Media. Cells were exposed to each test chemical in duplicate and maintained in CO2 incubators for another 48 hours. Chemical plates were thawed to room temperature and 200x concentrations of treatment groups were prepared. 8-point conentration-reponse curves were made with the highest exposure at 100 uM, followed by half-log dilutions, all in 0.5% DMSO. Each test plate contained variouse controls, induction positive controls (1mM phenobarbital), cytotoxicity positive controls ([…] aflatoxin B1), vehicle controls (0.5% DMSO), and total lysis controls (0.5% DMSO). Cell morphology images were taken using an Essen IncuCyte FLR automated microscope, with six 96-well plates imaged in about 24 minutes. Images were captured and exported and JPEG files. Spent culture media was transfered to black-well plates for the LDH assay, and remaining media was sorted at -80 C for later use. Cells were treated with RLT buffer and frozen until shipped for gene expression analysis. Total RNA was isolated from the cell suspension in 75 uL of Buffer RLT (Qiagen, Germantown, MD 20874) by Quintiles/Expression Analysis (Durham, NC) using a custom isolation procedure. Total RNA from each plate well was transferred to a preamplification plate. Fluidigm's 96.96 Dynamic ArrayTM (Fluidigm, Amsterdam, the Netherlands) technology was used for gene expression analyses by quantitative reverse transcription polymerase chain reaction (qRT-PCR, performed by Quintiles/Expression Analysis, Durham, NC)89. Standard TaqManTM Assays (Applied Biosystems/ThermoFisher Scientific, Foster City, CA) were used to assess the expression of 93 genes selected based on their selectivity and sensitivity to important hepatic receptors known to be modulated by environmental chemicals; importance in human hepatocyte functionality; and hepatotoxicity. […]
# Cytochrome P450 3A4 (Homo sapiens), sequence (P08684 whole entry, looked up): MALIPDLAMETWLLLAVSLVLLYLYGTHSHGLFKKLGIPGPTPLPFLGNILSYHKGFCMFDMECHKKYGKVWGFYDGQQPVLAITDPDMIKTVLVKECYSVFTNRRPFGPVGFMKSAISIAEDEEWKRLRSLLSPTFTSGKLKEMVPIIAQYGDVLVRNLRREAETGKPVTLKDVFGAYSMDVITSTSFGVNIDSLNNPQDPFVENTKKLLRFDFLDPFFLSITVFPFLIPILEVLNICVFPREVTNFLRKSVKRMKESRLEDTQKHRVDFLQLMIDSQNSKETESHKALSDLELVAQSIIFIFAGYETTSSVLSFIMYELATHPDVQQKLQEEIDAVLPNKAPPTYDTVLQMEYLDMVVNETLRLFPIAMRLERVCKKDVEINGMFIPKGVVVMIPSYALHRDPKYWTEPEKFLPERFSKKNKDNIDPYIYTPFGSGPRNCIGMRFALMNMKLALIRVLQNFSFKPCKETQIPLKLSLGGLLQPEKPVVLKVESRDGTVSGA
SMILES,AC50,outcome
CC(C)(C)c1ccc(CSc2cnn(C(C)(C)C)c(=O)c2Cl)cc1,1.56 µM (active),–
CCCCNC(=O)OCC#CI,–,inactive
Cc1ccc(-c2c(Cl)nc(C#N)n2S(=O)(=O)N(C)C)cc1,24.8 µM (active),–
O=C(Nc1ccccc1)Nc1ccnc(Cl)c1,70.8 µM (active),–
CCOC(=O)CC(SP(=S)(OC)OC)C(=O)OCC (stereo not given),–,inactive
N#Cc1cc(Br)c(O)c(Br)c1,16.1 µM (active),–
CCOC(=O)C(Cl)Cc1cc(-n2nc(C)n(C(F)F)c2=O)c(F)cc1Cl (stereo not given),18.7 µM (active),–
Cc1cc(Cl)ccc1OCC(=O)O,–,inactive
Cc1c(F)c(F)c(COC(=O)C2C(/C=C(\Cl)C(F)(F)F)C2(C)C)c(F)c1F (stereo not given),–,inactive
CNC(=S)S,–,inactive
N#CC(CCc1ccc(Cl)cc1)(Cn1cncn1)c1ccccc1 (stereo not given),85.9 µM (active),–
COC(=O)N(OC)c1ccccc1COc1ccn(-c2ccc(Cl)cc2)n1,78.5 µM (active),–
CS/C(C)=N/OC(=O)N(C)SN(C)C(=O)O/N=C(\C)SC,–,inactive
CCNc1nc(Cl)nc(NCC)n1,–,inactive
O=C(O)c1nc(Cl)ccc1Cl,–,inactive
CON(C)C(=O)Nc1ccc(Cl)c(Cl)c1,78.6 µM (active),–
CC1COC(Cn2cncn2)(c2ccc(Oc3ccc(Cl)cc3)cc2Cl)O1 (stereo not given),23.2 µM (active),–
COC(=O)c1ccccc1C(=O)OC,–,inactive
CCOc1cc(Oc2ccc(C(F)(F)F)cc2Cl)ccc1[N+](=O)[O-],12.2 µM (active),–
CCc1nn(C)c(C(=O)NCc2ccc(C(C)(C)C)cc2)c1Cl,13.3 µM (active),–

SMILES,AC50,outcome
CNC(=O)ON=CC(C)(C)SC,–,inactive
CC1=C(C(=O)Nc2ccccc2)SCCO1,–,inactive
CCCCOC(=O)c1ccccc1C(=O)OCCCC,–,inactive
COP(=S)(OC)Oc1nc(Cl)c(Cl)cc1Cl,–,inactive
CN(C)C(=S)SSC(=S)N(C)C,–,inactive
COC(=O)C=C(C)OP(=O)(OC)OC,–,inactive
O=C(O)COc1nc(Cl)c(Cl)cc1Cl,–,inactive
CCOP(=S)(OCC)SCn1c(=O)oc2cc(Cl)ccc21,–,inactive
COP(N)(=O)SC (stereo not given),–,inactive
CC(C)Oc1cc(-n2nc(C(C)(C)C)oc2=O)c(Cl)cc1Cl,1.04 µM (active),–
C=CCC1=C(C)C(OC(=O)C2C(C=C(C)C)C2(C)C)CC1=O (stereo not given),–,inactive
C=CCC1=C(C)[C@@H](OC(=O)[C@@H]2[C@@H](C=C(C)C)C2(C)C)CC1=O,–,inactive
C=CC1(C)OC(=O)N(c2cc(Cl)cc(Cl)c2)C1=O (stereo not given),13.6 µM (active),–
Fc1ccc(Oc2ccnc3cc(Cl)cc(Cl)c23)cc1,–,inactive
N#Cc1nn(-c2c(Cl)cc(C(F)(F)F)cc2Cl)c(N)c1S(=O)C(F)(F)F (stereo not given),32.6 µM (active),–
COC(=O)C(C)Oc1ccc(Oc2ccc(Cl)cc2Cl)cc1 (stereo not given),–,inactive
CCNc1nc(Cl)nc(NC(C)C)n1,15.7 µM (active),–
CC(C)C1(C)N=C(c2nc3ccccc3cc2C(=O)O)NC1=O (stereo not given),18.8 µM (active),–
OC(c1ccc(Cl)cc1)(c1cncnc1)c1ccccc1Cl (stereo not given),11.4 µM (active),–
COc1nc(NC(C)C)nc(NC(C)C)n1,7.19 µM (active),–
